Among all 100,000 compounds or so, about 770 (0.77%) were called active. Cut-off read from the data, not from the text of the source: active = inhibition above about 50%; inactive = the rest. The full list was thinned out, with actives kept by preference.
The compounds below were run against Gag-Pol polyprotein (Human immunodeficiency virus type 1 group M subtype B (isolate HXB2)) (UniProt P04585) (assay: RNase H inhibition, HIV 1 Gag Pol polyprotein, FRET biochemical assay, screening (AID 372)). Details: HIV-1 RT RNase H, FRET RNA/DNA substrate fluorescence; at 10 µM; active compounds read high.

| Compound | inhibition |
| --- | --- |
| CS(=O)(=O)N/N=C/c1ccc2c(c1)OCO2 | 0% (inactive) |
| O=C(O)C1CCCCC1C(=O)NCc1ccccc1 (stereo not given) | 0% (inactive) |
| Cc1cccc(NC(=O)Nc2ccc(-c3nc4ccccc4s3)cc2)c1 | 50% (active) |
| CCOC(=O)C1=C(C)N=c2s/c(=C\c3ccc(-c4ccc(Br)cc4[N+](=O)[O-])o3)c(=O)n2C1c1ccccc1 (stereo not given) | 48% (inactive) |
| O=C(Nc1ccc(-c2nc3ccccc3o2)cc1)c1ccc(-c2ccc([N+](=O)[O-])cc2)o1 | 48% (inactive) |
| Cc1ccc(-c2oc3ccccc3c(=O)c2O)cc1 | 3% (inactive) |
| O=C(O)C1Nc2c(I)cccc2C2C=CCC12 (stereo not given) | 30% (inactive) |
| CCCOC(=O)c1c(NC(=O)Cc2ccc(OC)cc2)sc2c1CCCC2 | 40% (inactive) |
| Cc1ccc2nc(-c3ccc(C)c(NC(=S)NC(=O)c4cccc(Br)c4)c3)oc2c1 | 22% (inactive) |
| O=C1C(=Cc2ccc(I)o2)C(=O)c2ccccc21 | 9% (inactive) |
| O=[N+]([O-])c1ccc(N/N=C/c2cc([N+](=O)[O-])ccc2O)cc1 | 10% (inactive) |
| Cc1ccc(-c2nc3ccccc3[nH]2)cc1NC(=O)/C=C\c1ccccc1 | 15% (inactive) |
| N#C/C(=C/c1ccc(O)cc1)C(=O)Nc1ccc(O)cc1 | 8% (inactive) |
| O=Cc1cc(Cl)c(OCc2ccc(F)cc2)c(Cl)c1 | 41% (inactive) |
| N#Cc1c(N)c(C#N)c(-c2ccco2)c2c1CCCC2 | 4% (inactive) |
| Cc1ccccc1NC(=O)c1c(NC(=O)c2ccco2)sc2c1CCC2 | 24% (inactive) |
| O=C(NC(=S)Nc1cccc(NC(=O)c2ccc(Cl)cc2Cl)c1)c1ccco1 | 11% (inactive) |
| O=C(Nc1ccc(F)cc1F)c1cnn2c1NC(c1cccs1)CC2C(F)(F)F (stereo not given) | 5% (inactive) |
| Cc1cc2nc(-c3ccc(C)c(NC(=O)c4cccc([N+](=O)[O-])c4)c3)oc2cc1C | 15% (inactive) |
| COc1cc(NC(=S)NC(=O)c2ccc(Cl)cc2)ccc1NC(=O)c1cc2ccccc2o1 | 54% (active) |
| CCOc1ccccc1OCCCOc1c(C)cc(C)cc1Cl | 52% (active) |
| COc1ccc(C2NC(=S)NC(C)=C2C(=O)Nc2ccc(C)c(Cl)c2)cc1 (stereo not given) | 10% (inactive) |
| Cc1cccc(NC(=O)c2cc(I)ccc2Cl)n1 | 0% (inactive) |
| CCc1ccc(NC(=O)C(CC)c2ccccc2)cc1 (stereo not given) | 44% (inactive) |
| Cc1ccc(C(=O)Nc2ccc(-c3nc4cc5ccccc5cc4[nH]3)cc2)cc1[N+](=O)[O-] | 80% (active) |
| N=C1S/C(=C\c2ccc(-c3ccccc3F)o2)C(=O)N1c1ccc2c(c1)OCO2 | 30% (inactive) |
| O=C(/C=C/c1cccc2ccccc12)Nc1ccc(Nc2ccccc2)cc1 | 25% (inactive) |
| CC1=NN(c2ccccc2)C(=O)C1C(c1ccccc1)C(C#N)C#N (stereo not given) | 54% (active) |

| Compound | inhibition |
| --- | --- |
| O=C(NC(=S)Nc1nc(-c2cccc([N+](=O)[O-])c2)cs1)c1ccc(Cl)cc1 | 35% (inactive) |
| O=C(/C=C/c1ccco1)/C=C/c1ccc(-c2ccc(Cl)c(Cl)c2)o1 | 52% (active) |
| COc1ccc(C(=O)OCC(=O)c2ccc(Br)cc2)cc1OC | 16% (inactive) |
| CCOc1cc(/C=C(\C#N)c2nc3ccccc3s2)ccc1O | 16% (inactive) |
| O=C(O)CCCCCN1C(=O)C(=O)/C(=C(/O)c2ccc(Cl)cc2)C1c1ccccc1 (stereo not given) | 13% (inactive) |
| O=C(CN1C(=O)/C(=C/c2ccccc2Cl)SC1=S)Nc1nccs1 | 14% (inactive) |
| Cc1ccccc1N=Cc1c(O)n(Cc2ccccc2)c(=O)[nH]c1=O | 57% (active) |
| Cc1ccc(NC(=O)Cc2ccc(Br)cc2)cc1 | 14% (inactive) |
| COc1ccc2oc(=O)c(-c3nnc(Nc4ccccc4C)s3)cc2c1 | 10% (inactive) |
| CN(C)c1ccc(C(c2c[nH]c3ccccc23)c2c[nH]c3ccccc23)cc1 | 23% (inactive) |
| COc1cc(/C=N/Nc2nc(N3CCOCC3)nc(N3CCOCC3)n2)cc(OC)c1 | 5% (inactive) |
| COC(=O)/C=C1\SC(=Nc2ccccc2)NC1=O | 6% (inactive) |
| C=CC(=O)NC1(CCC)CCCCC1 | 11% (inactive) |
| CN1C(=O)/C(=C\c2cccc(OCc3ccc(Cl)cc3Cl)c2)SC1=S | 11% (inactive) |
| O=C(CN(c1cccc(Cl)c1)S(=O)(=O)c1ccccc1)N1CCN(Cc2ccccc2)CC1 | 14% (inactive) |
| CCc1ccc(C=Nn2c(-c3ccc(Cl)cc3)n[nH]c2=S)cc1 | 3% (inactive) |
| O=C1NC(=O)N(Cc2ccco2)C(=O)/C1=C\c1ccc(-c2ccc(Cl)c([N+](=O)[O-])c2)o1 | 35% (inactive) |
| CCOc1ccc(C(=O)NC(=S)Nc2cc(-c3nc4ccc(C)cc4o3)ccc2Cl)cc1 | 29% (inactive) |
| CCOc1ccc(NC(=O)CC2S/C(=N\N=C(/C)c3ccc(F)cc3)NC2=O)cc1 (stereo not given) | 6% (inactive) |
| CCOc1ccc(-c2nc3cc(NC(=S)NC(=O)c4ccccc4C)ccc3o2)cc1 | 61% (active) |
| Cc1ccc(N=Cc2cc(Br)cc(Br)c2O)c(C)c1 | 4% (inactive) |
| O=C(COc1ccc(Br)cc1)Nc1ncc(S(=O)(=O)c2ccc([N+](=O)[O-])cc2)s1 | 19% (inactive) |
| CCOC(=O)C1=c2s/c(=C\c3ccc(O)c(OCC)c3)c(=O)n2C(N)=C(C#N)C1c1ccc(O)c(OCC)c1 (stereo not given) | 4% (inactive) |
| O=C1NC(=O)N(Cc2ccco2)C(=O)/C1=C\c1ccc(-c2ccc(Cl)cc2Cl)o1 | 58% (active) |
| COc1ccc(CCNC(=O)COc2ccc(Br)cc2Cl)cc1OC | 53% (active) |
| O=C(CC1SC(=Nc2ccccc2)N(c2ccccc2)C1=O)Nc1ccccc1 (stereo not given) | 58% (active) |
| COc1ccc(N(CC(=O)NCCSCc2ccccc2Cl)S(C)(=O)=O)cc1 | 22% (inactive) |
